Structures are written as SMILES. Hit rate of the full screen: of about 310,000 compounds, about 14,000 (4.5%) showed an effect of 50% or more. The effect is printed as a negative number. The full list was thinned out, with strong results kept by preference.

These results are taken from paper PMC4336329 (PLoS ONE, 2015).
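Also: peak tail current of the secondary pulse compared with the same well before compound.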

human ether-à-go-go-related gene (hERG) potassium channel, sequence (Q12809 whole entry, looked up): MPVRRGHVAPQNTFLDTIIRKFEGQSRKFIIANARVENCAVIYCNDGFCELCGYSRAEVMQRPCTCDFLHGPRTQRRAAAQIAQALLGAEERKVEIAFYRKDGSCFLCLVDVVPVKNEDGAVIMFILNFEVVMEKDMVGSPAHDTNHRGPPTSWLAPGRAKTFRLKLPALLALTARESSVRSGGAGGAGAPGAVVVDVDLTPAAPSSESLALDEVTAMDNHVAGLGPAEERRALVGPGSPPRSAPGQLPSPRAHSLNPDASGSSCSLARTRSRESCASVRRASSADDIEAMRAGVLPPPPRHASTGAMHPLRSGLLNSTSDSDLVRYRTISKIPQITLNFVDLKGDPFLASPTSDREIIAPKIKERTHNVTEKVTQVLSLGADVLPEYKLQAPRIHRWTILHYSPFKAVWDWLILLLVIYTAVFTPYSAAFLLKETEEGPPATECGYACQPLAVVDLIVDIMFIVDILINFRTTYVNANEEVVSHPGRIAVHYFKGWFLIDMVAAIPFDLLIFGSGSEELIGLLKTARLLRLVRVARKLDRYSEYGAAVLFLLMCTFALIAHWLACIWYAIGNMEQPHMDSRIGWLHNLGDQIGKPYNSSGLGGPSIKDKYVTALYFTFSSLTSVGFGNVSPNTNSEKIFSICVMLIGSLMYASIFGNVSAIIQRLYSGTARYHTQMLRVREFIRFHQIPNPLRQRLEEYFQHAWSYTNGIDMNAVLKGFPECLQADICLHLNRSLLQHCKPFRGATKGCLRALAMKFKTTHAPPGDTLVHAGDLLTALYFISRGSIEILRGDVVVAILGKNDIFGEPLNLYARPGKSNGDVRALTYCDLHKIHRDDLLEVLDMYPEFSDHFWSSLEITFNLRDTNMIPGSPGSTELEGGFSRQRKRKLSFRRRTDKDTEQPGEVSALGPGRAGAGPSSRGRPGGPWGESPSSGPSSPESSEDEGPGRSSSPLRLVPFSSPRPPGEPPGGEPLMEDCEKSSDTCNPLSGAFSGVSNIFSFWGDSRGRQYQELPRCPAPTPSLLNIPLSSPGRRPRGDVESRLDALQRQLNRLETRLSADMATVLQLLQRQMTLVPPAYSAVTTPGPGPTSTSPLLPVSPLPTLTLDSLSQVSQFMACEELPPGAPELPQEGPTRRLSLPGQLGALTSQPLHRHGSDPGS

This assay concerns the target human ether-à-go-go-related gene (hERG) potassium channel (human, UniProt Q12809). Kind of assay: primary screen, population patch clamp on CHO cells stably expressing hERG; higher = less effect of the substance.
Regarding `O=C(O)CCn1cc(/C=C2\NC(=S)N(c3ccccc3)C2=O)c(-c2ccc(Br)cc2)n1`, the “hERG current change (%, negative = inhibition) at 10uM” value is 30.1%.

As to `O=C(CSc1nc(=O)n(CCCN2CCOCC2)c2c1CCC2)Nc1ccc([N+](=O)[O-])cc1`, the “hERG current change (%, negative = inhibition) at 10uM” value is given as -60.4%.

On to `O=C(CNC(=O)c1ccc(F)cc1)N/N=C/c1cn[nH]c1-c1ccccc1`, for which the “hERG current change (%, negative = inhibition) at 10uM” value is -18.1%.

`O=C(OC1CCOC1=O)c1cncc(Br)c1` (stereo not drawn): the “hERG current change (%, negative = inhibition) at 10uM” value is -15.7%.

For the molecule `COc1cccc(C(=O)NC23CC4CC(CC(C4)C2)C3)c1`, the “hERG current change (%, negative = inhibition) at 10uM” value is 2.17%.

As for `Clc1ccc(N2CCN(/N=C/c3cccnc3)CC2)cc1`, the “hERG current change (%, negative = inhibition) at 10uM” value is -1.21%.

Turning to `O=C(c1cccc(F)c1)N1CCN(Cc2ccco2)CC1`, the “hERG current change (%, negative = inhibition) at 10uM” value is listed as 4.78%.

For `N#Cc1c(NC(=O)CSc2nnc(-c3ccncc3)n2CC2CCCO2)sc2c1CCCC2` (stereo not drawn), the “hERG current change (%, negative = inhibition) at 10uM” value is recorded as -40.7%.

For `Cc1cccc(-c2nnc(SCC#N)n2-c2cccc(Cl)c2)c1`, the “hERG current change (%, negative = inhibition) at 10uM” value was -62.5%.

In the case of `CCCCn1c(SCC(=O)NCc2ccccc2)nc2ccc(N3CCOCC3)cc2c1=O`, the “hERG current change (%, negative = inhibition) at 10uM” value was determined as -13.9%.

Consider `CCC(=O)/C=C1/Sc2ccc(OC)cc2N1CC`, for which the “hERG current change (%, negative = inhibition) at 10uM” value amounted to -4.45%.

As to `CN(C)S(=O)(=O)c1ccc(NC(=O)CCNC(=O)c2ccc([N+](=O)[O-])cc2)cc1`, the “hERG current change (%, negative = inhibition) at 10uM” value is recorded as -12.7%.

In the case of `O=C(O)c1cc(S(=O)(=O)N2CCCCCC2)ccc1Cl`, the “hERG current change (%, negative = inhibition) at 10uM” value was found to be 20%.

`Cc1ccc(-n2c(O)c(C=NC3CCS(=O)(=O)C3)c3ccccc3c2=O)cc1` (stereo not drawn): the “hERG current change (%, negative = inhibition) at 10uM” value turned out to be -3.54%.

Take `COc1cc(/C=N/O)ccc1Oc1ccc([N+](=O)[O-])cc1[N+](=O)[O-]`: the “hERG current change (%, negative = inhibition) at 10uM” value came to -45.9%.

As to `Fc1ccc(CNc2ccc(N3CCN(Cc4ccccc4)CC3)cc2)cc1`, the “hERG current change (%, negative = inhibition) at 10uM” value is recorded as -30.1%.

Regarding `CCOC(=O)CNC(=O)CN1CCC(c2nc3ccccc3[nH]2)CC1`, the “hERG current change (%, negative = inhibition) at 10uM” value is recorded as 13.7%.

Take `O=C(OCc1ccccc1Cl)C1CC(=O)N(Cc2ccco2)C1` (stereo not drawn): the “hERG current change (%, negative = inhibition) at 10uM” value was 11.4%.

In the case of `COc1cccc(-n2cc(CNC(=O)C3CCC(=O)N(C4CC4)C3)cn2)c1` (stereo not drawn), the “hERG current change (%, negative = inhibition) at 10uM” value is reported as -11%.

As to `CCn1c(SCC(=O)Nc2ccccc2F)nnc1-c1cnccn1`, the “hERG current change (%, negative = inhibition) at 10uM” value is on record as -34.9%.

With `COc1cccc(CC(=O)N2CCN(c3ccccc3[N+](=O)[O-])CC2)c1`, the “hERG current change (%, negative = inhibition) at 10uM” value was -21%.

`Cc1nn(CC(=O)NC2(C#N)CCCCC2)c(C)c1[N+](=O)[O-]`: the “hERG current change (%, negative = inhibition) at 10uM” value was 3.09%.

`CCc1cc(=O)oc2cc(C)cc(OC(C)C(=O)NCc3ccncc3)c12` (stereo not drawn): the “hERG current change (%, negative = inhibition) at 10uM” value is -56.8%.

As to `COC(=O)c1cc(-c2c(-c3cc(OC)c(OC)c(OC)c3)noc2C)cc([N+](=O)[O-])c1`, the “hERG current change (%, negative = inhibition) at 10uM” value is reported as -67.8%.

Consider `O=C(c1cccc(S(=O)(=O)N2CCCCC2)c1)N1CCN(S(=O)(=O)c2ccc(F)cc2)CC1`, for which the “hERG current change (%, negative = inhibition) at 10uM” value is listed as -40.6%.

Regarding `Cc1cccc(NC(=O)[C@H](NC(=O)[C@@H]2Cc3ccccc3CN2)c2ccccc2)c1`, the “hERG current change (%, negative = inhibition) at 10uM” value is given as -54.4%.

For `CNC(=O)c1[nH]cnc1C(=O)N[C@@H](CC(C)C)C(=O)OCc1ccccc1`, the “hERG current change (%, negative = inhibition) at 10uM” value is listed as -58.2%.

Take `O=S(=O)(Nc1ccc(Cc2ccncc2)cc1)c1ccc(Cl)cc1`: the “hERG current change (%, negative = inhibition) at 10uM” value was 12.4%.

Turning to `CN(c1ccccc1)S(=O)(=O)c1ccc(Cl)c(C(=O)NCC(c2ccco2)N2CCCC2)c1` (stereo not drawn), the “hERG current change (%, negative = inhibition) at 10uM” value is -50.9%.

Regarding `C/C(=N\NC(=O)Cc1ccccc1)c1cccs1`, the “hERG current change (%, negative = inhibition) at 10uM” value was determined as -4.86%.

For the molecule `O=[N+]([O-])c1ccc(N2CCN(S(=O)(=O)c3ccccc3)CC2)cc1NCc1cccnc1`, the “hERG current change (%, negative = inhibition) at 10uM” value came to 1.8%.

For the molecule `Cc1cc(OCC(O)CNC(C)(C)C)ccc1Cl.Cl` (stereo not drawn), the “hERG current change (%, negative = inhibition) at 10uM” value is listed as -4.91%.

Turning to `CC(CCc1ccccc1)NC(=O)c1cccc([N+](=O)[O-])c1` (stereo not drawn), the “hERG current change (%, negative = inhibition) at 10uM” value was found to be -8.01%.

Take `O=C(COC(=O)c1ccc(F)c(S(=O)(=O)N2CCOCC2)c1)NC1CC1`: the “hERG current change (%, negative = inhibition) at 10uM” value is given as -17.4%.

Consider `CCCn1c(/N=C/c2ccccc2O)nc2ccccc21`, for which the “hERG current change (%, negative = inhibition) at 10uM” value is reported as 13.6%.

`Cc1ccc(NS(=O)(=O)c2cccc(C(=O)N3CCN(C(=O)c4ccco4)CC3)c2)cc1`: the “hERG current change (%, negative = inhibition) at 10uM” value was -36.8%.

In the case of `Cc1c(C)n(C)c2ccc(C(=O)NCCCN3CCOCC3)cc12`, the “hERG current change (%, negative = inhibition) at 10uM” value came to 10.8%.

As to `Cc1cc(C)c(C)c(S(=O)(=O)N2CCC(C(=O)NCCCN3CCCC3=O)CC2)c1C`, the “hERG current change (%, negative = inhibition) at 10uM” value is given as -70%.

For `CCOC(=O)C1CCCN(C2CCN(Cc3nc(-c4ccccc4)no3)CC2)C1` (stereo not drawn), the “hERG current change (%, negative = inhibition) at 10uM” value is recorded as -56.5%.

Take `CSc1ccc(C(=O)NCC(c2ccco2)N(C)C)cc1[N+](=O)[O-]` (stereo not drawn): the “hERG current change (%, negative = inhibition) at 10uM” value amounted to 17.8%.

In the case of `O=C(CCN1C(=O)c2ccncc2C1=O)NCc1ccc(Cl)cc1`, the “hERG current change (%, negative = inhibition) at 10uM” value was -51.9%.

For `CCOC(=O)c1ccc(N=c2sc(C(=O)OC)cc(=O)n2Cc2ccco2)cc1`, the “hERG current change (%, negative = inhibition) at 10uM” value is given as 13.7%.

Consider `Cc1ccc(NC(=O)N2CCN(Cc3ccc4c(c3)OCO4)CC2)cc1`, for which the “hERG current change (%, negative = inhibition) at 10uM” value is -33.8%.

As for `CCOC(=O)c1c(C)n(CCN2CCN(C)CC2)c2ccc(OC)cc12.Cl`, the “hERG current change (%, negative = inhibition) at 10uM” value was found to be -20.2%.

As for `COc1ccc(S(=O)(=O)Nc2ccccc2-c2nnn(CC(=O)Nc3ccccc3OC)n2)cc1`, the “hERG current change (%, negative = inhibition) at 10uM” value turned out to be 5.49%.

For `COc1cc(SC)ccc1C(=O)OCC(=O)NC1CC1`, the “hERG current change (%, negative = inhibition) at 10uM” value is reported as 7.53%.

For the molecule `CN1CCN(C(=O)Nc2cccc(-c3ccccc3)c2)CC1`, the “hERG current change (%, negative = inhibition) at 10uM” value is -3.63%.

Take `CCCC(=O)N(CCN(Cc1ccccc1)C(=O)CCC)Cc1ccccc1`: the “hERG current change (%, negative = inhibition) at 10uM” value was -42.5%.

Consider `O=C(CN1C(=O)/C(=C/c2ccccc2)Sc2ccccc21)NCCCN1CCOCC1`, for which the “hERG current change (%, negative = inhibition) at 10uM” value is reported as -42.8%.

Regarding `COc1ccc(NC(=O)Cn2c(=O)cnc3ccccc32)cc1S(=O)(=O)N1CCCCC1`, the “hERG current change (%, negative = inhibition) at 10uM” value was found to be -10.9%.

Consider `O=C(N/N=C/c1ccc([N+](=O)[O-])s1)c1cccnc1`, for which the “hERG current change (%, negative = inhibition) at 10uM” value is 5.77%.

In the case of `CC1CCCC(C)N1C(=O)COC(=O)C1CCN(S(=O)(=O)c2c(Cl)cccc2Cl)CC1` (stereo not drawn), the “hERG current change (%, negative = inhibition) at 10uM” value stood at -30.1%.

As to `CC(C)c1csc(CN2CCN(CCc3ccccc3)C(CCO)C2)n1` (stereo not drawn), the “hERG current change (%, negative = inhibition) at 10uM” value is on record as -76%.

In the case of `COc1cccc(/C=C/C(=O)Nc2ccccc2N2CCOCC2)c1`, the “hERG current change (%, negative = inhibition) at 10uM” value turned out to be -15.4%.

On to `O=C(Cc1ccc(Cl)cc1Cl)Nc1cccc(S(=O)(=O)Nc2ccccc2F)c1`, for which the “hERG current change (%, negative = inhibition) at 10uM” value is -1.71%.

For `O=S(=O)(c1ccccc1F)N1CCN(c2nc(-c3cccnc3)nc3ccccc23)CC1`, the “hERG current change (%, negative = inhibition) at 10uM” value is -41.9%.

For `OC(C#CCN1CCCCC1)(c1ccccc1)c1ccccc1`, the “hERG current change (%, negative = inhibition) at 10uM” value is listed as -24.6%.

With `Cc1ccc(S(=O)(=O)/N=C/N(C)C)cc1`, the “hERG current change (%, negative = inhibition) at 10uM” value is recorded as 0.768%.

Regarding `Cc1sc(NC(=O)Cc2ccc3c(c2)OCO3)nc1-c1ccc2c(c1)CCN2C(=O)c1ccccc1F`, the “hERG current change (%, negative = inhibition) at 10uM” value was -0.586%.

In the case of `COc1cccc(CNc2ncc(-c3ccccc3)n2C)c1`, the “hERG current change (%, negative = inhibition) at 10uM” value was -35.6%.

In the case of `CC1CCCN(C(=O)CCc2nnc(-c3ccc4c(c3)OCO4)o2)C1` (stereo not drawn), the “hERG current change (%, negative = inhibition) at 10uM” value is reported as -4.43%.

With `CC(C)(C)OC(=O)N1C[C@H](O)C[C@H]1C(=O)OCC(=O)c1ccc([N+](=O)[O-])cc1`, the “hERG current change (%, negative = inhibition) at 10uM” value is -63.4%.

For `COc1cc(O)c(NC(C)=O)c2nonc12`, the “hERG current change (%, negative = inhibition) at 10uM” value is reported as 11.2%.
